Data on 14 compounds can be found in PubChem BioAssay (NCATS).

Several values for one entry are separate records, joined by “and”; a condition that tells them apart may be missing. Identical values can stand only once. Records with an inconclusive call do not appear. Activity calls are given as the source filed them. Unless noted, calls come from the whole dose curve; as a rule, active = well fitted curve in the direction sought with a large enough effect; inconclusive = small, poorly fitted or top-dose-only effect, or another doubt; inactive = no such curve, though single readings can be large; an effect the other way counts as inactive or inconclusive.

A short description of assay [1]: qHTS assay for small molecule agonists of the antioxidant response element (ARE) signaling pathway measured by Nrf2-dependant transcriptional activity (AID 720636; active = well fitted curve in the direction sought with a large enough effect in the repeat runs; an effect the other way counts as inactive or inconclusive; note: % of control where 0% means no effect). In short, it runs like this: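 ARE-luc HepG2 cells carrying an Nrf2-responsive luciferase reporter were plated in medium with 1% dialyzed FBS, left 6 hr at 37 C to attach, then exposed to compound for 16 hr. Luciferase luminescence was read after ONE-Glo addition.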
Background: qHTS replaces the single test concentration by a dilution series.

A short description of assay [2]: qHTS assay for small molecule antagonists of the retinoid-related orphan receptor gamma (ROR-gamma) signaling pathway - cell viability counter screen (AID 720652; active = well fitted curve in the direction sought with a large enough effect in the repeat runs; an effect the other way counts as inactive or inconclusive;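 note: CHO reporter cells with doxycycline-induced ROR-gamma expression; compound exposure lasted 16 hr before ATP read; % is set by controls: 0 for no effect and ±100 for the full control effect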). The method in brief: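 CHO RORE-LUC/TET-ROR line, 1,000 cells/well, 37 C 5% CO2 5 hr; cpd or DMSO + doxycycline induction, 16 hr. CellTiter-Glo, 30 min RT, luminescence = ATP content.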
Assay [3] is described as follows: qHTS assay for small molecule agonists of the antioxidant response element (ARE) signaling pathway measured by Nrf2-dependant transcriptional activity - cell viability counter screen (AID 720653; active = well fitted curve in the direction sought with a large enough effect in the repeat runs; an effect the other way counts as inactive or inconclusive; note: % is set by controls: 0 for no effect and ±100 for the full control effect). The settings on record: ARE-bla HepG2 viability, CellTiter-Glo ATP luminescence, 16 h; max response: stronger effect = lower value. In short, it runs like this: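 ARE-bla HepG2 cells (2,000/well) rested 5 hrs at 37C/5% CO2, then exposed to compounds in DMSO for 16 hrs. Viability was read in the same wells as intracellular ATP by luminescence, 30 min at room temperature after reagent addition.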

A short description of assay [4]: qHTS Assay for Identifying Gametocytocidal Compounds (AID 743244).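 For max response: % is set by controls: 0 for no effect and ±100 for the full control effect; actives lower the fluorescent signal which means gametocytes are killed.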 Note: potency is the fitted concentration of half-maximal effect. The settings on record: P. falciparum 3D7 stage III-V gametocytes, alamarBlue, 72 h; max response: stronger effect = lower value. In short, it runs like this: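 Using 20,000 stage III–V 3D7 gametocytes per well, compounds were incubated 72 h under 37 °C/5% CO2. Viability was then assessed by 24 h alamarBlue reduction, measured fluorometrically at 525/598 nm.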

The nature of assay [5]: qHTS assay for cell viability of HEK293 cells (AID 743288). Note: % is set by controls: 0 for no effect and ±100 for the full control effect; nearly all actives have a fitted effect of over 50% in size. The settings on record: ATP luminescence (CellTiter-Glo), 18 h, stronger effect = lower value. The method in brief:
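Steps: plate 2,000 parental HEK293 cells per well; incubate ≥5 h, 37 C; add compounds in DMSO; incubate 18 h, 37 C; add CellTiter-Glo; wait 30 min at room temperature; read luminescence.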

Assay [6] is described as follows: qHTS assay for cell viability of the p53RE-bla HCT-116 cell line (AID 743292). Note: % is set by controls: 0 for no effect and ±100 for the full control effect; nearly all actives have a fitted effect of over 55% in size. The method in brief:
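CellSensor p53RE-bla HCT-116 cells, 4,000/well, preincubated 5 h at 37 C, then exposed to compounds in DMSO for 16 h at 37 C. Viability read as CellTiter-Glo luminescence (intracellular ATP) after 30 min at room temperature.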

Assay [7] is described as follows: qHTS assay for measurement of the activity of small molecule inhibitors on Zika virus induced Caspase-3 activity in human iPSC derived neural progenitor cells (hNPCs) (AID 1224857). Note: % of control where 0% means no effect; nearly all actives have a fitted effect of over 65% in size. In short, it runs like this: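 After overnight (16–20 h) culture at 350 cells/well, hNPCs get compound, then ZIKV 2 FFU/cell one hour later. Six hours on, Caspase-Glo 3/7 is added and luminescence measured.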

Assay [8] can be described thus: P-glycoprotein substrates identified in KB-8-5-11 adenocarcinoma cell line, qHTS therapeutic library screen (AID 1346987). Note: % is set by controls: 0 for no effect and ±100 for the full control effect; nearly all actives have a fitted effect of over 65% in size. In short, it runs like this: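 In this qHTS, P-gp-rich KB-8-5-11 cells received library compounds across a concentration range. Viability was quantified by luminescence after 72 h at 37 degree C.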
The nature of assay [9]: qHTS assay for measurement of the activity of small molecule inhibitors on Zika virus induced Caspase-3 activity in human astrocytoma cells (AID 1224859).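 Note: plate controls were ZIKV-infected untreated cells for no effect and uninfected cells for full effect.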 The method in brief:
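Inhibition of Zika-induced caspase-3/7 activity: SNB-19 cells, 1 h compound pretreatment, ZIKV 2 FFU/cell for 6 h at 37 C, Caspase-Glo luminescence read-out.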

Assay [10] addresses T1, Hexokinase-4 (Homo sapiens) + Glucokinase regulatory protein (Homo sapiens) (UniProt P35557+Q14397). The assay can be described thus: qHTS assay for inhibitors of recombinant human GCK-GKRP interaction: Diaphorase-coupled assay (AID 743205). The method in brief:
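Compounds pre-incubated 20 min with substrate, then 10 nM GST-GCK with 10 nM FLAG-GKRP added. GCK activity coupled via G6PDH and diaphorase to resorufin (5 mM glucose, 0.4 mM ATP, 0.15 mM NADP+, pH 7.6), read kinetically over 30 minutes at Ex 525/Em 590 nm.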

Assay [11] has as its target T1, Hexokinase-4 (Homo sapiens) + Glucokinase regulatory protein (Homo sapiens). The assay can be described thus: qHTS assay for inhibitors of recombinant human GCK-GKRP interaction: ADP-Glo assay (AID 743206).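 Note: plate controls were DMSO plus enzyme for no effect and no enzyme for full effect.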 In short, it runs like this: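 Pin-transferred compounds meet a 15 nM GST-GCK/15 nM FLAG-GKRP/2 uM S6P mix (dispense concentrations). ATP is then added to 0.4 mM final with 5 mM glucose, and the reaction runs 60 min at room temperature. ADP is quantified luminescently.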

Assay [12] shares this target. Nature of the assay: qHTS assay for inhibitors of recombinant human GCK-GKRP interaction: HTRF assay (AID 743207).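 Note: 0% = DMSO with GCK present and -100% = DMSO wells lacking GCK.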 In short, it runs like this: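 HTRF binding of 5 nM GST-GCK and 5 nM FLAG-GKRP with 2 uM S6P in pH 7.1 Hepes buffer (MgCl2, KCl, DTT, Tween 20, BSA). Anti-FLAG XL665 and anti-GST donor added, 60 min at room temperature; 665/615 nm read, normalized to with- and without-GCK controls.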

The nature of assay [13]: P-glycoprotein substrates identified in KB-3-1 adenocarcinoma cell line, qHTS therapeutic library screen (AID 1346986). Note: % is set by controls: 0 for no effect and ±100 for the full control effect; nearly all actives have a fitted effect of over 60% in size. The method in brief: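 Using luminescence to quantify ATP, parental and P-gp-overexpressing KB cells were compared after 72 h compound titration. KB-8-5-11 was also run with the P-gp inhibitor tariquidar.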
Assay [14] concerns the target Atrial natriuretic peptide receptor 1 (Homo sapiens) (UniProt P16066). Nature of the assay: Natriuretic polypeptide receptor (hNpr1) antagonism - Pilot screen (AID 1347049; calls by dose curve;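 note: HEK293 cells with hNpr1 and GloSensor cGMP luciferase stimulated by 0.1 nM hNppA; agonist-evoked cGMP luminescence read 20 min after hNppA addition; % is set by controls: 0 for no effect and ±100 for the full control effect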). The method in brief: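 Cells expressing receptor plus cGMP biosensor are seeded and incubated overnight at 37C, then loaded with GloSensor reagent (2% final) at room temperature for 2 h. Library compounds go on for 30 min. A pre-read precedes agonist (hNppA, 0.1 nM final) and a 20-min readout.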

Assay [15] in a line: qHTS profiling of the MIPE4 collection as inhibitors of Plasmodium falciparum (3D7) proliferation (AID 743344; call rule not given here;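 note: scaled between DMSO vehicle wells and 0.29 µM artemisinin as full inhibition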). The settings on record: P. falciparum 3D7 in erythrocytes, SYBR Green DNA fluorescence, 72 h; at 28.5 µM (top of the series) unless noted. The method in brief:
(§1)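 Parasite DNA was quantified by SYBR Green I fluorescence (ex 485, em 535 nm) after overnight lysis in saponin/Triton buffer at room temperature. Cultures at 0.3% parasitemia and 2.5% hematocrit were first exposed to compound for 72 h at 37 C; signals were normalised to artemisinin (0.29 uM) and vehicle wells.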

Assay [16] is described as follows: qHTS profiling of the MIPE4 collection as inhibitors of Plasmodium falciparum (DD2) proliferation (AID 743345; call rule not given here). The following applies: P. falciparum Dd2 in erythrocytes, SYBR Green DNA, 72 h; at 28.5 µM (top of the series) unless noted. The method in brief: as §1
Assay [17] in a line: qHTS profiling of the MIPE4 collection as inhibitors of Plasmodium falciparum (DD2) proliferation (Rep 2) (AID 743346; call rule not given here). The settings on record: P. falciparum Dd2 in erythrocytes, SYBR Green DNA, 72 h; at 28.5 µM (top of the series) unless noted. In short, it runs like this: as §1
Assay [18] in a line: qHTS profiling of the MIPE4 collection as inhibitors of Plasmodium falciparum (HB3) proliferation (AID 743347; call rule not given here;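 note: plate controls were DMSO vehicle wells for no effect and artemisinin wells for full effect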). The settings on record: P. falciparum HB3 in erythrocytes, SYBR Green DNA, 72 h; at 28.5 µM (top of the series) unless noted. The method in brief: as §1

T1 sequence (P35557 whole entry, looked up): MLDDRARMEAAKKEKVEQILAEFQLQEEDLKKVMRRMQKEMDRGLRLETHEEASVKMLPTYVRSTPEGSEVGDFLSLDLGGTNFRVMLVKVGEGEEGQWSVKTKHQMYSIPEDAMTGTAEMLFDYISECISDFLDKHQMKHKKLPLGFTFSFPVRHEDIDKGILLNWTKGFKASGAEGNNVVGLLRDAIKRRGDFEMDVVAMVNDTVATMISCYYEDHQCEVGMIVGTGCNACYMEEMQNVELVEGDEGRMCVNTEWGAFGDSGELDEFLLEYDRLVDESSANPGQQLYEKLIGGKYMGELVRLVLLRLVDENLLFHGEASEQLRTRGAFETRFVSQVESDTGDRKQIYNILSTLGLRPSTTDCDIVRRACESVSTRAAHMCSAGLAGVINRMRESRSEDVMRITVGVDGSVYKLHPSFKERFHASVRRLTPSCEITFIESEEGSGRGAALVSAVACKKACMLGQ
T1 sequence (Q14397 whole entry, looked up): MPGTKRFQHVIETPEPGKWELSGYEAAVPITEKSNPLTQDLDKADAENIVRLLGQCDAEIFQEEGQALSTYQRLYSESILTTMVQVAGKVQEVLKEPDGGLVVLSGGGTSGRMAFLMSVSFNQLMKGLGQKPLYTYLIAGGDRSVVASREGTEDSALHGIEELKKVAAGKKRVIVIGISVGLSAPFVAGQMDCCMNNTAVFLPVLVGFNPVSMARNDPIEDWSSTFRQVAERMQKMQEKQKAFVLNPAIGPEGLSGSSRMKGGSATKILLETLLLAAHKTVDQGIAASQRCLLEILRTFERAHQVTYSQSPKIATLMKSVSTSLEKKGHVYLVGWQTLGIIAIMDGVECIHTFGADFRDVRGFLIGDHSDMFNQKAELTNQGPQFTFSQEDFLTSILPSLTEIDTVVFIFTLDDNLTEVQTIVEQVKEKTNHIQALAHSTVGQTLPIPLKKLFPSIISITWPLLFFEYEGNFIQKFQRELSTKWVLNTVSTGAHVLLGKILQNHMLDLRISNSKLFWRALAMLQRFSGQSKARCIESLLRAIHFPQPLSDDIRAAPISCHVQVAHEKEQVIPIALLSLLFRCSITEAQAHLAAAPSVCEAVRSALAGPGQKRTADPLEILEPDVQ
Sequence of Atrial natriuretic peptide receptor 1 (Homo sapiens) (P16066 whole entry, looked up): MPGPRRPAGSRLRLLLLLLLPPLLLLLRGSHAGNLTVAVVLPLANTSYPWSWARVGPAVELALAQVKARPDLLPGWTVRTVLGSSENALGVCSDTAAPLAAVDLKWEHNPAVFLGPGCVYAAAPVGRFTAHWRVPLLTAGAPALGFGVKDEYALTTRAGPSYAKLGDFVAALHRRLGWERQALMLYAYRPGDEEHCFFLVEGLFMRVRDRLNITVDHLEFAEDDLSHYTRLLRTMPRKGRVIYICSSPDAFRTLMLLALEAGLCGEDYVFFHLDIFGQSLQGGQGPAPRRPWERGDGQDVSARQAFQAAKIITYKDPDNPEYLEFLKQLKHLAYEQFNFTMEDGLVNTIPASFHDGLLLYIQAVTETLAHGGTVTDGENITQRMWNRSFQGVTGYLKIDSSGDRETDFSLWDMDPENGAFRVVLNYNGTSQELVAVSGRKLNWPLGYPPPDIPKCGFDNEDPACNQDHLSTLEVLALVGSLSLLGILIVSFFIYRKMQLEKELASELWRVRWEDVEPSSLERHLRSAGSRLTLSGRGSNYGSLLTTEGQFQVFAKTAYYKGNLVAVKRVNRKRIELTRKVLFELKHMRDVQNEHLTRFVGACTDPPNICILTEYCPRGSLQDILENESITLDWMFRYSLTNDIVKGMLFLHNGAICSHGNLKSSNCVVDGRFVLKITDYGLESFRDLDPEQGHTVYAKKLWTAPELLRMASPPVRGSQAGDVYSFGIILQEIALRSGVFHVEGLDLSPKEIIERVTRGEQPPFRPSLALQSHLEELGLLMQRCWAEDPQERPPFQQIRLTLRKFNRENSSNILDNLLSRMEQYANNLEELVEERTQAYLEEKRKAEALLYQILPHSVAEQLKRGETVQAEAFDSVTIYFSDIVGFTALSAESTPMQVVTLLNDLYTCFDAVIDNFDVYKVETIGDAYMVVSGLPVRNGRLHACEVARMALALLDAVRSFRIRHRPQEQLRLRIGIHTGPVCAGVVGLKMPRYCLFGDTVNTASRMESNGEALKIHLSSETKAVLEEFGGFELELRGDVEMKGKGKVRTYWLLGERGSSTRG

As to `Cc1ccc(O)cc1`, the compound was classed as inactive in assay [1] and in assay [2]. Also, the max response is -5.41% (inactive) in assay [3]; -13.3% (inactive) and 9.92% (inactive) in assay [4]; 0.239% (inactive) in [5]. The Potency result in assay [6], in [7] and in [8] was “inactive” each time.
Regarding `NC(=O)COCCN1CCN(C(c2ccccc2)c2ccc(Cl)cc2)CC1` (centres undefined), the max response in assay [4] is -3.31% (inactive). Further, the Potency entry in assay [7] was “inactive”. Further, in assay [9], the compound was classed as inactive.
Take `CCCCCC[C@@H](CCC)C(=O)O`: the max response in assay [4] was 16.9% (inactive). Also, in assay [7], the Potency entry is “inactive”. In addition, the result in assay [9] was inactive.
Turning to `Cc1ccccc1N1CCN(CCc2nnc3n2CCCC3)CC1`, the max response in assay [4] is -15.7% (inactive). In addition, in [7], the Potency entry is “inactive”.
With `CN1CCC(N(Cc2cccs2)c2ccccc2)CC1`, the max response in [4] is 8.89% (inactive). Further, the Potency entry in [7] is “inactive”. The compound was called inactive in [9].
Consider `CSCC[C@H](NC(=O)[C@H](Cc1c[nH]c2ccccc12)NC(=O)CCNC(=O)OC(C)(C)C)C(=O)N[C@@H](CC(=O)O)C(=O)N[C@@H](Cc1ccccc1)C(N)=O`, for which the max response in [4] is -18.5% (inactive). For the same compound, the Potency entry in [7] was “inactive”. Moreover, the compound was classed as inactive in assay [9].
`CCCCCCCCCCCCCCCCCCNC(=O)OC1CCN(C(=O)OC[C@H](COC(=O)N(Cc2cccc[n+]2CC)C(=O)c2ccccc2OC)OC)CC1`: the Potency in assay [4] is 15.8 µM (active). Further, in assay [7], the Potency entry was “inactive”. Also, the compound was called inactive in assay [9].
For `Cc1ccc(/C=N/n2c(-c3ccccc3)csc2=S)cc1`, the max response in assay [4] was -23% (inactive). Also, the Potency entry in assay [7] is “inactive”. Further, the outcome in assay [9] was inactive.
Regarding `CCCC(=O)Nc1ccc(O)c(C(C)=O)c1`, the compound was classed as inactive in assay [9].
With `C[N+]1(C)CCC(OC(=O)C(O)(c2ccccc2)C2CCCC2)C1` (centres undefined), the max response in assay [4] is -10.9% (inactive) and -9.67% (inactive). The Potency entry in [7] was “inactive”. Besides, in assay [9], the outcome was inactive.
For `O=C(CO)[C@@H](O)[C@H](O)[C@@H](O)CO`, the max response in assay [4] was -0.255% (inactive). Moreover, the Potency entry in [7] was “inactive”. Further, in assay [9], the compound was classed as inactive.
Turning to `CN(C)c1cc2c(Nc3ccc4c(cnn4Cc4ccccc4)c3)ncnc2cn1`, the result in assay [10], in [11] and in [12] was inactive. Besides, the Potency entry in assay [7], in [13] and in assay [14] was “inactive” in each case.
As to `CN1C(=O)c2ccccc2C1=O`, the call in [1] was inactive. The max response in assay [3] was -2.52% (inactive); in [4] it was 10.3% (inactive); in assay [5], -9.41% (inactive). For the same compound, the Potency result in assay [6], in assay [7] and in assay [8] was “inactive” throughout.
The compound `NCC[C@H](O)C(=O)N[C@@H]1C[C@H](N)[C@@H](O[C@H]2O[C@H](CN)[C@@H](O)[C@H](O)[C@@H]2O)[C@H](O)[C@@H]1O[C@H]1O[C@H](CO)[C@@H](O)[C@H](N)[C@@H]1O` displayed a parasite growth, % of DMSO control in assay [15] of 98% [at 0.217 µM]. This compound yielded a parasite growth remaining, % of DMSO control (lower = more inhibition) in assay [16] of 89.8% [at 0.217 µM]. The parasite growth, % of control (lower = inhibition) in assay [17] was determined as 163% [at 0.217 µM]. The growth, % of control in assay [18] amounted to 94.3% [at 0.217 µM]. Moreover, the activity change, negative = inhibition was -1.8% [at 0.568 µM] (inactive) in assay [7] and 13.4% [at 0.568 µM] (inactive) in assay [9].
